These results are taken from PubChem BioAssay (NCI).

This is part of a sample that, as a whole, favours compounds with a hit. Of some 83,000 tested, about 20% had one in any assay.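 Activity criterion: percent growth below 10, measured after cells in 96-well plates were exposed to a single compound concentration for 48 hours.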 Unmarked numbers belong to inactive results. Active and inactive are the calls of the source.

Among the test systems are SR leukemia; RPMI-8226 leukemia; OVCAR-8 ovarian; OVCAR-5 ovarian; OVCAR-4 ovarian; SK-OV-3 ovarian; IGROV1 ovarian; OVCAR-3 ovarian; HS 578T breast; NCI/ADR-RES ovarian.
What all share (experiment): NCI-60 one-dose screen, 48 h (100 = growth as untreated, 0 = no growth, -100 = all killed)
Holding throughout (details): 10 µM unless noted

Regarding `COc1ccc2[nH]c(=O)c(/C=N/Nc3nc(-c4ccccc4)cs3)c(O)c2c1`, the growth was 56.2% with SR leukemia; 70.6% with RPMI-8226 leukemia; 55.1% in the experiment with OVCAR-8 ovarian; 85.6% in the experiment with OVCAR-5 ovarian; 47.9% with OVCAR-4 ovarian; 76.8% with SK-OV-3 ovarian. In addition, the growth in the experiment on IGROV1 ovarian was 70.3%; with OVCAR-3 ovarian it was 24.2%; with HS 578T breast, 112%; with NCI/ADR-RES ovarian, 37.7%.

Regarding `NNc1cccc(/C=C/c2ccccc2)cc1=O`, the growth is 31.8% with SR leukemia; 29.8% with RPMI-8226 leukemia; 57.8% with OVCAR-8 ovarian; 82.3% with OVCAR-5 ovarian; 45.9% in the experiment on OVCAR-4 ovarian; 76.4% with SK-OV-3 ovarian. Also, the growth with IGROV1 ovarian was 33.6%; in the experiment on OVCAR-3 ovarian it was 54.6%; in the experiment on HS 578T breast, 78.5%; with NCI/ADR-RES ovarian it was 59.6%.

In the case of `Cc1cccc(/C=N/Nc2cc(C)c3cccc(C)c3n2)n1`, the growth in the experiment with SR leukemia was 47.2%; in the experiment with RPMI-8226 leukemia, 60.8%; in the experiment on OVCAR-8 ovarian, 83.3%; in the experiment on OVCAR-5 ovarian it was 94.3%; in the experiment on OVCAR-4 ovarian, 90.2%; in the experiment on SK-OV-3 ovarian it was 115%. The growth with IGROV1 ovarian was 96.7%; with OVCAR-3 ovarian it was 102%; in the experiment with HS 578T breast, 108%; with NCI/ADR-RES ovarian, 84.5%.

With `Nc1ccc(C(=O)CSc2nc3ccccc3[nH]2)cc1`, the growth is 110% with SR leukemia; 103% in the experiment on RPMI-8226 leukemia; 105% with OVCAR-8 ovarian; 102% with OVCAR-5 ovarian; 110% in the experiment with OVCAR-4 ovarian; 105% with SK-OV-3 ovarian. Besides, the growth with IGROV1 ovarian was 112%; with OVCAR-3 ovarian, 107%; with HS 578T breast, 109%; in the experiment on NCI/ADR-RES ovarian it was 99.3%.

Turning to `CN(C)c1nc2c(N)ncnc2n1C1OC(CO)C(O)C1O` (stereo not given), the growth with SR leukemia is 99%; in the experiment on RPMI-8226 leukemia it was 92.1%; with OVCAR-8 ovarian it was 107%; with OVCAR-5 ovarian it was 97.6%; with OVCAR-4 ovarian it was 123%; with SK-OV-3 ovarian it was 116%. Further, the growth with IGROV1 ovarian is 111%; in the experiment on OVCAR-3 ovarian, 108%; with HS 578T breast it was 106%; in the experiment with NCI/ADR-RES ovarian, 114%.

On to `COc1cccc(-c2nc3sccn3c2-c2ccnc(NCCCNS(=O)(=O)c3ccc(F)cc3)c2)c1`, for which the growth is 45.2% with SR leukemia; -25.1% (active) in the experiment on RPMI-8226 leukemia; 16% with OVCAR-8 ovarian; 83.6% in the experiment with OVCAR-5 ovarian; 30.2% with OVCAR-4 ovarian; 74.8% in the experiment with SK-OV-3 ovarian. For the same molecule, the growth with IGROV1 ovarian is 29.7%; in the experiment with OVCAR-3 ovarian, 35.8%; with HS 578T breast, 63.7%; with NCI/ADR-RES ovarian, 10.2%.

In the case of `COc1cc(C(=O)/C=C/c2c(C)n([O-])c3ccc(C(F)(F)F)cc3[n+]2=O)cc(OC)c1OC`, the growth with SR leukemia was 24.4%; in the experiment on RPMI-8226 leukemia it was 59.6%; with OVCAR-8 ovarian, 8.63% (active); with OVCAR-5 ovarian, 122%; in the experiment with OVCAR-4 ovarian it was 89.5%; in the experiment on SK-OV-3 ovarian it was 87.3%. The growth is 111% with IGROV1 ovarian, -18.9% (active) in the experiment with OVCAR-3 ovarian, 119% with HS 578T breast and 75.7% in the experiment on NCI/ADR-RES ovarian.

On to `COc1ccc(C2=C(c3cc(OC)c(OC)c(OC)c3)C(=O)CC2)cc1`, for which the growth in the experiment on SR leukemia was 15.7%; in the experiment with RPMI-8226 leukemia, 14.1%; in the experiment with OVCAR-8 ovarian it was 22.8%; in the experiment with OVCAR-5 ovarian, 33.1%; with OVCAR-4 ovarian it was 49%; with SK-OV-3 ovarian it was 7.01% (active). Also, the growth in the experiment with IGROV1 ovarian is 27.9%; with OVCAR-3 ovarian, -65.4% (active); in the experiment on HS 578T breast it was 6.1% (active); with NCI/ADR-RES ovarian, -49.4% (active).

`CCN(CC)CCOc1ccc(Cl)c(C)c1`: the growth in the experiment on SR leukemia is 92.3%; in the experiment with RPMI-8226 leukemia it was 99.9%; in the experiment with OVCAR-8 ovarian, 104%; in the experiment with OVCAR-5 ovarian, 101%; in the experiment with OVCAR-4 ovarian, 117%; in the experiment with SK-OV-3 ovarian, 98.1%. Besides, the growth in the experiment with IGROV1 ovarian is 99.6%; in the experiment on OVCAR-3 ovarian, 95.1%; in the experiment with HS 578T breast, 103%; in the experiment with NCI/ADR-RES ovarian it was 102%.

For `O=C(Nc1ccncc1)C(=O)c1cn(S(=O)(=O)c2ccc(Cl)cc2)c2ccccc12`, the growth with SR leukemia is 28.3%; in the experiment with RPMI-8226 leukemia it was 31.4%; in the experiment with OVCAR-8 ovarian, 42.5%; with OVCAR-5 ovarian, 64.7%; in the experiment on OVCAR-4 ovarian, 49%; with SK-OV-3 ovarian it was 91.7%. The growth was 39.7% with IGROV1 ovarian, -22.3% (active) with OVCAR-3 ovarian, 13.5% in the experiment on HS 578T breast and -4.89% (active) in the experiment on NCI/ADR-RES ovarian.

Turning to `CCOC(=O)c1ccc(NC(=O)N2CC(C)OC(C)C2)cc1` (stereo not given), the growth was 98.7% in the experiment with SR leukemia; 63.1% in the experiment on RPMI-8226 leukemia; 101% in the experiment with OVCAR-8 ovarian; 94% in the experiment with OVCAR-5 ovarian; 96.8% with OVCAR-4 ovarian; 99.5% with SK-OV-3 ovarian. Also, the growth in the experiment with IGROV1 ovarian is 73.6%; with OVCAR-3 ovarian it was 109%; in the experiment with HS 578T breast, 101%; in the experiment with NCI/ADR-RES ovarian, 100%.

Take `CCOC(=O)c1c(NS(=O)(=O)c2ccc(C)cc2)sc2c1CCC1(C2)OCCO1`: the growth is 94.3% in the experiment on SR leukemia; 86.7% in the experiment on RPMI-8226 leukemia; 95.7% with OVCAR-8 ovarian; 88.8% in the experiment with OVCAR-5 ovarian; 91.4% with OVCAR-4 ovarian; 90.1% with SK-OV-3 ovarian. Moreover, the growth was 109% in the experiment on IGROV1 ovarian, 103% in the experiment with OVCAR-3 ovarian, 81.3% in the experiment on HS 578T breast and 98% in the experiment on NCI/ADR-RES ovarian.

Consider `CO[C@H]1NC(=O)N(S(=O)(=O)c2ccc(Cl)cc2)[C@@H]1OC`, for which the growth with SR leukemia was 93.9%; in the experiment on RPMI-8226 leukemia, 96.1%; in the experiment with OVCAR-8 ovarian, 106%; in the experiment on OVCAR-5 ovarian, 111%; in the experiment with OVCAR-4 ovarian, 108%; in the experiment with SK-OV-3 ovarian, 102%. In addition, the growth in the experiment on IGROV1 ovarian was 124%; in the experiment with OVCAR-3 ovarian, 108%; in the experiment with HS 578T breast, 100%; in the experiment on NCI/ADR-RES ovarian it was 110%.
